# From PubChem
# A selection: hits, their analogues and other compounds. The true share with any hit is near 3.1%.
# PNC inhibitor – High Content Assay for Compounds that inhibit the Assembly of the Perinucleolar Compartment | AID 2417, 2010 | activity change (PNC), negative = inhibition, % at 10 µM | actives 3.1% (n = 140,000) | PC3M PTB-GFP, PNC prevalence imaging, 16 h; active compounds read low;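 active = readout at or below -70, meaning at least 70% loss of cells showing the perinucleolar compartment, a nuclear body marking cancer cells; inconclusive = readout between -30 and a set limit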;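 also: plate controls were DMSO wells for no effect and camptothecin positive control wells for full effect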
#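 Read-out is percentage of cells bearing a perinucleolar compartment, from automated 20x imaging of fixed, Hoechst-stained PC3M PTB-GFP cells. Cells were seeded 4 h, then exposed 16 h to compound (23 nl of library stock) in duplicate plates.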
# ALOX15B inhib – qHTS Assay for Inhibitors of 15-hLO-2 (15-human lipoxygenase 2); Potency, µM (doses to about 57.1 µM), inactives show at the highest dose activity change, negative = inhibition, actives largely listed as inhibitors; Polyunsaturated fatty acid lipoxygenase ALOX15B (Homo sapiens), O15296; purified 15hLO-2, xylenol orange hydroperoxide absorbance; actives 0.56% (n = 110,000); also: potency is read from the fitted curve at half-maximal effect; nearly all actives have a fitted effect of over 60% in size
# Target sequence (O15296 whole entry, looked up): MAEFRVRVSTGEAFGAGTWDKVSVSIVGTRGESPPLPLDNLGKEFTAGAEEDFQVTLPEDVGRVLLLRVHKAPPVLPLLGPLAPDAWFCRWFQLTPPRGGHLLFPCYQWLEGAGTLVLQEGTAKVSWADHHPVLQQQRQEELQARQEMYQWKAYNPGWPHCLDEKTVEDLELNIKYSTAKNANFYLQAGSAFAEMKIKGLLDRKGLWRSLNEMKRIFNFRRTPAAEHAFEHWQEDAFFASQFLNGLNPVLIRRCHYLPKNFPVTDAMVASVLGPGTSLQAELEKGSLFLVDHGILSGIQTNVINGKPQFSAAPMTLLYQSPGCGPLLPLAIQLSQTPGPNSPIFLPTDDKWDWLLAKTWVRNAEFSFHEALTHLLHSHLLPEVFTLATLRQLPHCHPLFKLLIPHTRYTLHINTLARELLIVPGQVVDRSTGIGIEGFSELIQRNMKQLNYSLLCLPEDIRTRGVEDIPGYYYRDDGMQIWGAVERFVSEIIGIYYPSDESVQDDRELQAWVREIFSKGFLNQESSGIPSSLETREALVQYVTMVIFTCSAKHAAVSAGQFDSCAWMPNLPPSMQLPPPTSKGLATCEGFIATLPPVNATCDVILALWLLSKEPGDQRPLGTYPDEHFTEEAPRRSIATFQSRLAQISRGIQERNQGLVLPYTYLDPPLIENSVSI
#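 Screening format was qHTS against 50 nM purified 15hLO-2 in Hepes pH 7.5 with detergent. Activity follows hydroperoxide formation from 45 uM arachidonic acid, measured as 573:405 nm absorbance ratio of the ferric-xylenol orange complex.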
# 12-hLO inh – qHTS Assay for Inhibitors of 12-hLO (12-human lipoxygenase); Polyunsaturated fatty acid lipoxygenase ALOX12 (Homo sapiens), P18054; purified 12-hLO, xylenol orange hydroperoxide absorbance; actives 0.12% (n = 150,000); Potency, µM (series often up to 57.1 µM), inactives show top-dose activity change, negative = inhibition, most hits filed as inhibitors; also: potency is read from the fitted curve at half-maximal effect; nearly all actives have a fitted effect of over 55% in size
#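 Xylenol orange chromogenic assay: hydroperoxide from 12hLO oxidises Fe(II), giving red-shifted Fe(III)-XO absorbance. Conditions: 150 nM enzyme, 40 uM arachidonic acid, 25 mM Hepes pH 7.0, 0.01% Triton X-100, 30 min, room temperature.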
# Active calls of the source: *; ? = inconclusive; nt = not tested or not shown; [ ] = another dose, or the depositor's remark. Unless noted, calls follow the shape of the dose curve; as a rule, active = well fitted curve in the direction sought with a large enough effect; inconclusive = small, poorly fitted or top-dose-only effect, or another doubt; inactive = no such curve, though single readings can be large; an effect the other way counts as inactive or inconclusive. Unless noted, % is scaled to controls: 0 for no effect and ±100 for the full control effect.
SMILES,PNC inhibitor,ALOX15B inhib,12-hLO inh
Nc1ncnc(Sc2ccc(Cl)cc2)c1[N+](=O)[O-],-103.0*,nt,-1.1%
C=Cc1c(C)c2cc3[nH]c(cc4nc(cc5nc(cc1[nH]2)C(C)=C5CCC(=O)O)C(CCC(=O)O)=C4C)c(C)c3C=C,nt,20µM*,-27.0%
COc1ccc(NC(=O)CSc2nncn2C)cc1OC,60.4,nt,-1.1%
Cc1ccc(C)c(NC(=S)NNC(=O)c2csc(C)c2C)c1,?,nt,-0.5%
Cc1cccc(NC(=O)C2C3C=CC(C4CC34)C2C(=O)O)c1 (centres undefined),-118.8*,nt,4.3%
COC(=O)c1ccc(C(NC(=O)OCc2ccccc2)/C(=C/[C@@H](C)C(=O)NCc2cc(C)n(C)n2)c2cccnc2)cc1 (some centres undefined),nt,-5.5%,0.0%
COc1ccc(Cn2c(SCC(=O)NCc3ccco3)nc3ccsc3c2=O)cc1,4.6,-1.1%,2.4%
CC(=O)Nc1cc(CN2CCCCC2)c(O)c2ncccc12,nt,18.4%[11.4 µM],-9.1%[11.4 µM]
O=[N+]([O-])c1ccc(-c2nc(-c3ccc(F)cc3)c(-c3ccncc3)[nH]2)cc1,nt,42.3%,-6.5%
COc1ccc(Cn2c(-c3ccc(OC)cc3)nc3ccccc32)cc1,-100.0*,nt,-8.2%
Cc1cc(NS(=O)(=O)c2ccc(NC(=O)C(C(C)C)N3C(=O)c4ccccc4C3=O)cc2)nc(C)n1 (centres undefined),-88.1*,-6.0%,4.6%
COc1cc(NC(=S)NC(=O)c2cc(C)cc(C)c2)ccc1NC(=O)c1cccs1,12.5,nt,?
Cc1cccc(C)c1NC(=O)COc1ccc2c(C)c(Cc3ccccc3)c(=O)oc2c1C,?,nt,1.4%
O=C(c1cc([N+](=O)[O-])ccc1N1CCOCC1)N1CCCCC1,35.8,nt,2.1%
CCOC(=O)c1ccc(NC(=O)COC)cc1,-88.7*,-0.3%,1.0%
NCCC(=O)O,nt,17.1%,-0.7%
Cc1c(C(=O)OCC(C)C)[nH]c2c1C(=O)CC(c1cccs1)C2 (centres undefined),-88.2*,-8.9%,2.3%
COc1ccc(C(=O)/C=C(\C)Nc2ccc(NC(C)=O)cc2)cc1,-28.5,5.7%,-3.1%
Cc1sc2ncn(CC(=O)NCc3ccccn3)c(=O)c2c1S(=O)(=O)N1CCOCC1,-100.0*,nt,6.3%
Cc1cnc(CNc2ncncc2-c2c(C)noc2C)cn1,nt,-3.8%,nt
CC(Sc1nc(-c2ccc(F)cc2)cs1)C(=O)Nc1ccc(Cl)cn1 (centres undefined),-100.0*,nt,-1.5%
COCCNC(=O)[C@H](C)/C=C(\c1cccnc1)C(NC(=O)OCc1ccccc1)c1ccc(C(=O)OC)cc1 (some centres undefined),nt,16.8%,-4.1%
COc1ccc(C2CC(=O)N3CN(c4ccc(C)c(Cl)c4)CSC3=C2C#N)cc1OC (centres undefined),14.3,25.1µM*,?
CCOC(=O)c1cccc(NC(=O)CSc2nc3ccccc3c(=O)n2CC)c1,-93.6*,-5.6%,1.2%
COc1ccc(/C=N/n2c(SC)nnc2-c2ccccc2)cc1C,2.4,-14.5%,-8.9%
SMILES,PNC inhibitor,ALOX15B inhib,12-hLO inh
CCC(C)(C)NC(=O)C(c1ccncc1)N(Cc1cccs1)C(=O)Cn1nnc2ccccc21 (centres undefined),-0.8,2.5%,-1.7%
O=C(Nc1ccccc1)N1CCC2(CC1)CCN(C(=O)c1ccncc1)CC2,nt,8.9%,2.2%
COc1ccc(N(C(=O)CNC(=O)c2ccco2)C(C(=O)NC2CCCCC2)c2ccco2)cc1 (centres undefined),-126.9*,-6.5%,-2.4%
Cn1cnnc1Sc1nc2c(c(=O)n(C)c(=O)n2C)n1Cc1ccccc1Cl,-92.5*,nt,3.8%
O=C(Cn1c(COc2ccccc2)nc2ccccc21)Nc1cc(Cl)cc(Cl)c1,-100.0*,nt,1.6%
Cc1ccc(N2CCN(C(=O)c3ccccc3Br)CC2)c(C)c1,-29.6,-13.6%,-17.0%
COC(=O)CNC(=O)Cn1cnc2sc(C)c(S(=O)(=O)N3CCC(C)CC3)c2c1=O,38.1,nt,-0.6%
O=c1[nH]c(SCc2cccc([N+](=O)[O-])c2)nc2nc[nH]c12,nt,-6.1%[11.4 µM],6.2%[11.4 µM]
COc1ccc(/C=C/C(=O)c2ccc(C)s2)cc1,nt,-3.3%,0.8%
CCOc1ccc(C2C(C#N)=C(N)SC(N)=C2C#N)c(OCC)c1,-0.6,-20.8%[11.4 µM],-9.4%
CN1CCC[C@@H]1c1cccnc1,nt,-4.9%,4.3%
COc1ccc(-n2c(=O)c(CCc3ccccc3)nc3cnc(N4CCOCC4)nc32)cc1,nt,-10.4%,nt
CCOC(=O)CN1C(=O)C(O)=C(C(C)=O)C1c1ccc([N+](=O)[O-])cc1 (centres undefined),-110.7*,6.5%,11.7%
CN(C)Cc1ccccc1-c1cc(NCc2cccs2)ncn1,nt,7.1%,nt
O=C(O)C1=CC(=C(c2ccc(O)c(C(=O)O)c2)c2ccc(O)c(C(=O)O)c2)C=CC1=O,nt,7.94µM*,?
CC(C)(C)n1nnnc1C(c1ccc(F)cc1)N(Cc1ccc(F)cc1)Cc1ccco1 (centres undefined),31.4,1.5%,2.2%
NS(=O)(=O)c1ccc(NC(=O)CN2CCCCC2)cc1,-83.2*,-4.6%,-2.8%
O=C(COC(=O)C1=Cc2ccccc2OC1)NC1CCCC1,-83.5*,2.8%[11.4 µM],0.5%
COc1ccc2c(c1OC)C(Cc1ccccc1)N1CCc3cc4c(cc3C1=C2)OCO4 (centres undefined),nt,-3.5%,?
Cc1cc(C)nc(SCc2cc(=O)c(OC(=O)c3ccc(S(=O)(=O)N(C)C)cc3)co2)n1,?,nt,2.0%
CCC1(C)N(O)C(C)(C)C(c2ccc(F)cc2)=[N+]1[O-] (centres undefined),-100.0*,nt,-4.6%
Cc1noc(C)c1C(=O)N1CCC2(CC1)CCN(c1cccc(-c3ccccc3)c1)CC2,nt,3.3%,0.0%
CCOc1ccccc1OCC(=O)Nc1ccc(Cl)cc1Cl,?,7.7%,-0.1%
O=C(Oc1coc(CSc2ncccn2)cc1=O)c1ccc(Br)o1,-9.7,nt,4.6%
CCOC(=O)N1CCN(C(=O)C2CC(=O)N(c3ccc(OC)cc3)C2c2ccc(OC)cc2)CC1 (centres undefined),-100.0*,nt,6.1%
SMILES,PNC inhibitor,ALOX15B inhib,12-hLO inh
CC(C)c1nc(SCC(=O)Nc2nc3c(s2)CCCC3)c2ccccc2n1,?,11.3%[11.4 µM],-8.5%
CCN(CC)C(=O)CSc1nc2ccc(NC(=O)CSc3nnc(N)s3)cc2s1,-100.0*,-14.8%,0.3%
COc1ccc(C2C3=C(CC(C)(C)CC3=O)Nc3c2c(=O)[nH]c(=O)n3Cc2ccccc2)cc1OC (centres undefined),-84.6*,6.6%,2.5%
O=C(Nc1ccc(Nc2ccccc2)cc1)C(Cl)Cl,-90.8*,nt,-2.1%
Cc1ccccc1-c1cc(-n2ccnc2)ncn1,nt,18.3%,-2.1%
Cc1oc2cc(O)cc(C)c2c(=O)c1-c1cnn(-c2ccccc2)c1,-115.3*,3.5%[2.29 µM],-10.9%
CCCNCC(O)COc1ccccc1C(=O)CCc1ccccc1 (centres undefined),-12.8,42.4%,1.8%
Cc1ccc(C)c(NC(=O)c2cc(-c3ccccc3)nn2-c2ccccc2)c1,?,nt,0.4%
O=C(c1cc(-c2cccs2)on1)N1CCN(c2ccc(F)cc2)CC1,-12.4,10.7%,1.0%
C=CC1=C(C)C2=Cc3c(C=C)c(C)c4[n]3[Sn+2][n]3c(c(C)c(CCC(=O)O)c3=CC3=NC(=C4)C(C)=C3CCC(=O)O)=CC1=N2,nt,?,-26.4%
